# Measured values published in PubChem BioAssay AID1347426 (Functional Genomics Laboratory (NCATS/FGL), 2020).
# In all, about 31,000 sequences went through this assay and about 1,400 (4.5%) were called active. The entries come from a sample that favours actives as a whole. Unmarked numbers belong to inactive results.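 How the source made its calls: active means median seed-adjusted z-score above 1 or below -1; inactive means the rest.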
# Assay: Novel Modifiers of Survival Motor Neuron (SMN) Protein: Gene Identification via Genome-wide siRNA Screen;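 further: luminescence tracks full-length SMN protein made from the SMN2 reporter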
# Conditions: HEK293T SMN2-luciferase reporter, siRNA knockdown, 72 h; actives lie on both sides
# In short: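 Luciferase signal, proportional to full-length SMN made from an SMN2 cDNA reporter in stable HEK293T cells, was read 72 h after siRNA reverse transfection. Values were expressed as MAD scores after non-targeting-control normalization and log10 conversion; seed analysis flagged off-targets.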
row,Sequence,median seed-adjusted z-score
1,GGAGUGUGAUGAUUCGUGATT against DGKK,0
2,CCUCGUCGAUCGUGCAUCUTT against ADRA2C,0
3,GAUGGAAACAUUGAAUAUATT against GTPBP2,-0.166
4,CGAUCCUAUUCGAUGAGAATT against GRM5,-0.227
5,GCAACGAUGUUGCCUGGAATT against GPX1,-0.0529
6,CCUGCAGAAUAACCUGAUATT against OPTC,0.0953
7,CAGGUUCUCUAAUUGAACATT against NFX1,-0.256
8,GGCUAUGCAGGUCCACUGUTT against DDR1,-0.166
9,CAGUGGAUCUAUAUGAACATT against KIT,-0.686
10,GACCAGCAAUGCCUACGUATT against FLRT1,-0.00451
11,GGAGUGCGAUGGACAAUUUTT against LCT,0.411
12,GGAAGUACAUGAACGCAGUTT against EFTUD1,-1.39 (active)
13,GCACCGUGGUGUCAACCAUTT against KCNK12,1.04 (active)
14,CCAACGAACUCCUUACUUATT against SCP2,0.413
15,GCAUUAGUCUGACAGUACATT against MRGPRX3,-0.175
16,GCACUUUAGAAUCACACGATT against TRMT6,0.069
17,AAAUCCUUGGGUCAACAUUTT against NOX1,-0.221
18,GGAGAUCCGUGAUGUAACATT against RUVBL2,-0.0764
19,CUAUCGACAUCAAGAGUUUTT against PSPC1,0.0612
20,CGAGGACACCCUUAGCAGUTT against ADRA1B,-0.472
21,GCAUGAGUGCUAUCAGAUATT against PIPOX,1.06 (active)
22,UGAUAGAGAUCAACCCAUATT against PSMB5,-1.37 (active)

row,Sequence,median seed-adjusted z-score
1,GACUCAUACCAAUCACGAATT against JMJD1A,0.466
2,GGAAGGACUGCGAACCUUATT against POLM,-1.55 (active)
3,GCCCUGAUUUGUGCAAUGATT against PPP1R16B,-0.892
4,GCCUGAUUCUGAGUGAUGATT against SPTLC2,0
5,GUCUGUCAAUGUACCUUCUTT against 3-Mar,0.069
6,GGAACUACCAUGCAGGCUATT against ATP6V0B,0
7,CGACUUGUUGUAUAAGUAUTT against DYNC1LI2,-0.491
8,GCAUUGCCUCUAUACCAGATT against MALT1,0.442
9,GGCUAACAAUUUGUCCAGUTT against SEC22B,-0.106
10,CCUGUUUCCGUGAAGAAAATT against CXCR4,-0.347
11,GAUGAAGAAUGAUAAGUCATT against HNRNPC,-2.15 (active)
12,GGAAUGUGCUGGUCGGAGATT against TIE1,0.0629
13,GGACAAAGACUGUCGCCUATT against DHX35,-0.066
14,GAAUUCACCAUUCAAGUAATT against SCYL3,0.665
15,CUAUCAAUCCCAGCACUAATT against CDKL3,0.243
16,GGAGACAUCUGACCCAGCATT against ARHGAP9,0
17,AGAACGUGCUCUUCGCUCATT against PRKAR1B,-0.0406
18,CUCUGAACCAAAUCGUUUATT against DPP8,-0.0209
19,CAAUGUCCGUGAUCAUGAUTT against SARDH,-0.195
20,CCAUCGUCAUGGUUACCAATT against PTPRA,-0.438
21,CUUUCAUCUCUAAAACUGATT against LHX3,0.622
22,CCAAAGAUGUUUCAUCUGATT against PCDHGA7,0.705

row,Sequence,median seed-adjusted z-score
1,GGAUGAGCAGUACCAGGCATT against PYCARD,0.117
2,UCUUAUCCUUUGUCGCAGATT against LMO3,0.496
3,GCCUCUCAGAGAACUACGATT against LRRC33,-0.194
4,ACGGCAAGGUGUUCGAUGUTT against PGRMC1,0.124
5,GAACCUCAGUUGAGUAUUUTT against RPE,0.616
6,CCUCACACUUGAUUCAGUUTT against RPP38,0.07
7,GGAUGCGUUGAAUAAGUUUTT against MGAT4A,0.134
8,AACAGUAUCUUUCAGAAUATT against TMPRSS5,1.25 (active)
9,GCAUUGUGAUCGAGGACAATT against HCN2,0
10,GAAUCCACCUUCGACCUGATT against HMX1,1.3 (active)
11,CCAACGAGCGAGCAGCUUATT against BARX1,1.63 (active)
12,GAUCCUAAAUCAUGACUUATT against COX6B1,-0.706
13,GACUCAUCGUGAUGAGAUUTT against SLC7A9,0.194
14,CAUCGGCUAUGACAACAUUTT against PSTPIP2,0.0136
15,CGGUGUGAAGAUGAUCUAATT against DNAJC24,-0.0166
16,GGAAGAAUUUCAGUCAGAATT against ZNF436,0.00767
17,GGAGGGAUAUGUUCCACGUTT against TP53BP2,0.157
18,GAAAUUUGCGUGUGGAGUATT against TP53,0.214
19,GCGACUUUCUUGGUUUGCATT against SNX2,-0.569
20,CCGCUGAGGUGACAACAAATT against XRCC5,-1.11 (active)
21,GAGUGGAAGUGUACCAACATT against HCFC1,1.47 (active)
22,AGAGCUCACUCGUCCCAAUTT against CXCL16,0.201

row,Sequence,median seed-adjusted z-score
1,AGCACAUCUCGGUCCUCCATT against MAPK8IP2,0.284
2,GAAGUUCAUACUAAGCGUATT against TPR,-1.03 (active)
3,GAGGUAAGAUGGAUGAAGATT against ACSM1,0.658
4,GCAUCGGCAUUGAAGGCUUTT against ALOX15B,0.156
5,CAAAGACAAGGUCCCAUUUTT against IFI35,0.105
6,GGAGCUCAUUUGACAUGUATT against KIR2DL5B,1.72 (active)
7,CCACGCACAUACUAUCAAATT against HIVEP1,0.532
8,CAUGGGACCUGAUUCAAGATT against FCER2,-1.75 (active)
9,CGGGAUAAUUUUGACAAGATT against NXF2,-0.0513
10,GCAAAGAUAGAAGAAGAUATT against DDI2,1.27 (active)
11,GCAGUAUCGAGCUUCCGAATT against ACAD10,-0.269
12,GUGUGAGGGUUGAACUCAATT against EGLN1,2.05 (active)
13,GCCCUGAAGAUAUCGUGAATT against PARVG,0.321
14,GGAUUACGUAUCAGACAUATT against CNGA1,-1.08 (active)
15,CACUGUUUCUUCACCGGCATT against ZDHHC22,0.00446
16,CAAAUACCGUUAAGCUGGATT against HBA1,-1.03 (active)
17,GUACCGAGAGAAUAACAAATT against SYP,-0.0289
18,GCAUGACUAUGUCAAGAAATT against MCM3,0.339
19,CCACGGCUGCAACAUCUUUTT against PDE2A,-0.2
20,GAGUGUUCAGCAAACCGUATT against MED20,-1.66 (active)
21,GGAAUUUAAGUGAUAGUGATT against CPEB2,-0.00928
22,ACAACGUGGUGAGAUGCAATT against LOXL1,0.0435

row,Sequence,median seed-adjusted z-score
1,CAGUGGAUGUUAUUCCUCATT against RNF128,-0.377
2,AUAUAACACUUCUACUCUUTT against CMA1,-0.0475
3,GGUUAUAACGGGACGAUUUTT against KIF5C,0.283
4,GGAGUUUGAGGUAUACCUATT against IL6,-0.436
5,GGAACAGGCUAUCAGAACATT against TTC8,0
6,ACUCCAUCCUGAACCCUCATT against USP49,0.549
7,GCAUUGGUAAAAUUGCUAATT against AVIL,-0.127
8,CGAGUUUGAUGAAAGAGGATT against NT5E,0.199
9,GAAUCUACAGGAAACGAGATT against SETD8,-1.52 (active)
10,GGUGCUGAAUGUGGAGUAATT against DNAJC3,0.502
11,CAUUCUCAGUCAUCAUAGATT against ATP8A2,0
12,CUGACAGUGUGGAUCGAUATT against COL12A1,0.00422
13,CCAUGCUCGUGGUGCACAATT against B3GNT7,-1.05 (active)
14,GCAUUGAUCCUCAGAGUAATT against PTPRU,0
15,GGAGUGUGCUGAAGACCUATT against GFER,0.402
16,CCUACUAUGAUGUUAGUAATT against SCGN,-0.0164
17,GCAGAGAACUGGUUCCGAATT against ZNF512B,0.212
18,CCCAGGCUCGAAUCCCAUATT against PLD3,0.066
19,GGAAGAGUCAUACAUCAAUTT against DDX55,0.507
20,CGUUCCUAAGCUACAAGAATT against TMPRSS9,0.106
21,GUUCCGUACAGAUAAAGGATT against SAE1,0.831
